Measured values as given in PubChem BioAssay AID2530 (National Center for Advancing Translational Sciences (NCATS), 2010).
Records with an inconclusive call do not appear. A call without a number means that no potency is given here. Calls of active or inactive are those of the source. Calls follow the shape of the dose curve; as a rule, active = well fitted inhibition curve with a large enough effect; inconclusive = small, poorly fitted or top-dose-only effect; inactive = flat fitted curve, though single readings scatter.

molecular target: Luciferin 4-monooxygenase (Photuris pensylvanica) (UniProt Q27757); assay: Secondary Assay for Luciferase (Kinase-Glo TM) Inhibition Counterscreen; details: Kinase-Glo luciferase enzyme, luminescence; series mostly up to 58.1 µM
Procedure, shortened: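 Inhibition was fitted with the Hill equation after normalizing luminescence to DMSO (basal) and 40 uM SIB 1757 (full inhibition). Kinase-Glo luciferase ran for 8 min at room temperature in imidazole buffer pH 7.2 with KCl, MgCl2 and 10 uM ATP.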
Potency is read from the fitted curve at half-maximal effect.

Row | Compound | Potency
1 | Cc1cc2c(s1)c1cnn(Cc3ccccc3F)c(=O)c1n2C | inactive
2 | Cc1ccc(NS(=O)(=O)c2cc3c(cc2Cl)CCC(=O)N3)cc1C | inactive
3 | O=C1c2ccccc2C(=O)N1c1ccc(O)cc1 | inactive
4 | Cc1ccc(NS(=O)(=O)c2ccc3c(c2)CC(=O)N3C)cc1C | inactive
5 | Cc1ccc(NS(=O)(=O)c2cc3c(cc2C)NC(=O)CO3)cc1C | inactive
6 | Cc1nc(N/N=C/c2ccccn2)sc1C | 5.8 µM (active)
7 | O=C1c2ccccc2C(=O)N1c1noc2ccccc12 | inactive
8 | Cn1c(-c2ccc(Br)o2)nc2ccccc21 | 10.3 µM (active)
9 | COc1cc(N2C(=O)C=CC2=O)c(OC)cc1Cl | inactive
10 | Cc1ccc2c(c1)c1ccc3c(c1n2C)C(=O)C=CC3=O | inactive
11 | Cc1ccc(NS(=O)(=O)c2ccc3[nH]c(=O)[nH]c3c2)cc1C | inactive
12 | Cc1ccc(NS(=O)(=O)c2ccc(Cl)cc2)cc1C | inactive
13 | Cc1ccc(N2C(=O)c3ccccc3C2=O)c(C)c1 | inactive
14 | Cc1nc(-c2ccc(C(=O)Nc3ccccc3F)cc2)cs1 | 11.6 µM (active)
15 | O=C1C(Cl)=C(NC(=O)c2ccccc2)C(=O)C(Cl)=C1NC(=O)c1ccccc1 | inactive
16 | Cc1nc(-c2ccc(S(=O)(=O)Nc3ccc(C)c(C)c3)s2)cs1 | inactive
17 | COc1ccc2[nH]c3c4c(ccc3c2c1)C(=O)C=CC4=O | inactive
18 | Cc1ccsc1C(=O)Nc1nc2ccccc2[nH]1 | 16.3 µM (active)
19 | O=S1(=O)N=C(Oc2ccccc2Cl)c2ccccc21 | inactive

Row | Compound | Potency
20 | O=C(NC(=O)c1ccccc1)Nc1ccccn1 | 5.8 µM (active)
21 | CC(=O)Nc1cccc(S(=O)(=O)Nc2ccc(C)c(C)c2)c1 | inactive
22 | Cc1cc(O)c(-c2cc(O)c(C)cc2O)cc1O | inactive
23 | Cc1ccc(NS(=O)(=O)c2cc3c(cc2-c2ccsc2)NC(=O)CO3)cc1C | inactive
24 | Cc1ccc(NS(=O)(=O)c2ccc(F)cc2)cc1C | inactive
25 | Cc1ccnc(NC(=O)c2ccc3c(c2)OCO3)c1 | 11.6 µM (active)
26 | Cc1ccc(NS(=O)(=O)c2cc3c(cc2Br)NC(=O)CO3)cc1C | inactive
27 | COc1ccc(C(=O)N=c2nc3ccccn3s2)cc1 | 5.8 µM (active)
28 | O=CN/C=C/c1cc(O)ccc1O | inactive
29 | O=C1c2ccccc2C(=O)N1c1cccc2cnccc12 | inactive
30 | O=C1CCc2cc(S(=O)(=O)Nc3ccccc3F)ccc2N1 | inactive
31 | Cc1ccc(NS(=O)(=O)c2cccc(F)c2)cc1C | inactive
32 | Cc1ccc(-c2cc3c(nn2)-c2ccccc2C3=O)cc1 | 5.8 µM (active)
33 | Cc1ccc(NS(=O)(=O)c2cc3c(cc2-c2ccco2)NC(=O)CO3)cc1C | inactive
34 | Cc1cc(C)c2c(=O)n(CC(=O)Nc3cccc(Cl)c3C)sc2n1 | inactive
35 | CCOC(=O)C(C(C)=O)c1c(Br)c(O)c(O)c2c(C(=O)c3ccc(C)cc3)coc12 (stereo not drawn) | inactive
36 | O=C1c2ccccc2C(=O)N1c1cccc(Cl)c1 | inactive
37 | O=C1CCc2cc(S(=O)(=O)Nc3cccc(C(F)(F)F)c3)ccc2N1 | inactive
38 | Cc1ccc(NS(=O)(=O)c2ccc(N3CCCC3=O)cc2)cc1C | inactive
